RecA splice inh = blocks M. tuberculosis RecA intein splicing; cell-free RecA intein splicing, fluorescence; inhibition, % (no concentration beside the values); hit rate 0.75% among 290,000; AID 2221; in the data active = inhibition above about 30%; inconclusive = no clear call, values can overlap the other calls;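 note: 0% = vehicle wells and 100% = reference inhibitor control wells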
Mtb FBA inh = inhibitors of M. tuberculosis fructose-bisphosphate aldolase | purified M. tuberculosis FBA, fluorescence read-out | inhibition, % at 1 µM | hit rate 2.3% among 360,000 | AID 588726; in the data active = inhibition above about 27%;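 note: 0% = vehicle and 100% = reference inhibitor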
Mtb betalactam = beta-lactam sensitization of Mtb H37Rv; M. tuberculosis H37Rv growth with meropenem, percent inhibition; inhibition, % at 25 µM; hit rate 0.27% among 330,000; AID 434955;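 note: growth measured after seven days incubation then overnight dye step; 0% = bacteria only wells and 100% = bacteria with antibiotic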
GDH-TPI counter = counter-screen for M. tuberculosis FBA inhibitors: GDH-TPI coupled enzymes. GDH-TPI coupled enzyme counterscreen, NADH absorbance. AID 588335. inhibition, % at 4.8 µM. hit rate 1.2% among 360,000; in the data active = inhibition above about 30%;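 note: 0% = DMSO wells and 100% = wells lacking the enzyme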
UGM FP inh = blocks M. tuberculosis UGM enzyme | P9WIQ1 | purified UGM, fluorescence polarization probe displacement | inhibition, % at 10 µM | hit rate 0.06% among 320,000 | AID 504406; in the data active = inhibition above about 10%, passing the limit was not always enough; inconclusive = no clear call, values can overlap the other calls
Rv3671c inh = inhibitors of M. tuberculosis serine protease Rv3671c. hit rate 0.048% among 320,000. P9WHR9. inhibition, % at 5.96 µM; in the data active = inhibition above about 38%;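 note: extracellular domain of Rv3671c used as enzyme; 0% = enzyme with DMSO and 100% = no enzyme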
Target sequence (P9WHR9 whole entry, looked up, the tested form may be a part): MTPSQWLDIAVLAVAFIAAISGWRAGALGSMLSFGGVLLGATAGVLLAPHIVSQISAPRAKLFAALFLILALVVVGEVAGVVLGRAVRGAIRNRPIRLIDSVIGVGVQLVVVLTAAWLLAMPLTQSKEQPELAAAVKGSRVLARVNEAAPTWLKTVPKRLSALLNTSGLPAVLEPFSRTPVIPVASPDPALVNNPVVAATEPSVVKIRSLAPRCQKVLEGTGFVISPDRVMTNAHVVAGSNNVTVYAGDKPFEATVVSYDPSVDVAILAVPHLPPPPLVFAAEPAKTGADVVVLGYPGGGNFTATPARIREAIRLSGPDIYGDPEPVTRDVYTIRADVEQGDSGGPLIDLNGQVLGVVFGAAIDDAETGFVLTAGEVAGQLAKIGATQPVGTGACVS
GFP chromophore = counter-screen GFP chromophore formation inhibition; hit rate 83% among 2,100; shares compounds with RecA splice inh; EC50, µM; cell-free GFP chromophore formation, fluorescence
The depositor's hits bear a star; ? = inconclusive; · = not tested or not shown. Shown are actives, neighbours in structure and some others; about 4% of the full set was active somewhere. Unless noted, the rule behind the calls is not given here.

SMILES	RecA splice inh	Mtb FBA inh	Mtb betalactam	GDH-TPI counter	UGM FP inh	Rv3671c inh	GFP chromophore
CCOC(=O)c1cnc(-n2[nH]c(C)cc2=O)[nH]c1=O	6	-1	2	0	7	3	·
COc1ccc2cc3cc(C(=O)NCCCN4CCc5ccccc5C4)sc3nc2c1	-11	27	20	6	·	-4	·
CN(c1ccccc1)S(=O)(=O)c1ccc(C(=O)NCc2ccccc2F)cc1	·	2	-7	10	-1	-4	·
O=C(O)/C=C/C(=O)NCc1ccccc1	0	-1	-2	-5	1	0	·
Nc1[nH]nc2nc3ccccc3cc12	-3	-6	-6	1	1	6	·
COc1cccc(C(=O)O/N=C(\N)c2ccc([N+](=O)[O-])cc2)c1OC	52*	-1	5	11	0	5	>38
O=C(NCc1ccc2c(c1)OCO2)C(=O)NCC1OCCN1S(=O)(=O)c1ccccc1 (stereo unspecified)	1	-1	1	2	0	3	·
Cc1c(N=C2C=CC(=O)c3ccccc32)c(=O)n(-c2ccccc2)n1C	72*	-3	·	4	·	·	1.8*
Cn1nc(C(=O)NCC(=O)Nc2ccc(F)c(F)c2)ccc1=O	·	2	·	12	·	·	·
CCCCNC(=O)N(O)C1N(/N=C/c2ccccc2F)C(=S)SC1(C)C (stereo unspecified)	-14	1	-1	10	1	3	·
Cc1sc2ncnc(Sc3nnnn3-c3ccccc3)c2c1C	34*	27*	64	9	-2	-4	18*
Cn1c2ccccc2c2cc(/C=N/NC(=O)c3ccc(O)cc3O)ccc21	-4	11	15	24	0	25	·
COc1cc2c3nnc(-c4ccc(F)cc4)c-3cn(Cc3cccc(C)c3)c2cc1OC	-14	11	4	-12	9	-20	·
CN1CCCN(C(=O)c2c(F)cccc2Cl)CC1	0	1	-9	0	0	-4	·
COc1ccc(S(=O)(=O)N2CCN(C(=O)c3cc4c(s3)CCC4)CC2)cc1	·	-3	-9	0	-2	-3	·
CC1=NN(c2ccccc2)C(=O)/C1=C/c1ccc(Cl)cc1	85*	0	6	-1	-2	·	3.2*
O=S(=O)(c1ccc(Cl)c(Cl)c1)c1snnc1-c1ccccc1	80*	1	·	-1	·	·	1.3*
O=C(CCN1C(=O)C2CCCCC2C1=O)N1CCN(S(=O)(=O)c2c(F)cccc2F)CC1 (stereo unspecified)	0	0	-11	-2	-1	-17	·
O=C(C(=C1N(Cc2ccc(Cl)nc2)CCN1Cc1ccc(Cl)nc1)[N+](=O)[O-])C(Cl)Cl	76*	-1	-6	13	-4	2	6.5*
CCSC1(SCC)N=C(N)C2(C#N)C(c3ccc(F)cc3)C12C#N (stereo unspecified)	50*	3	31	-6	-2	-2	38*
CNc1ccc(C(=O)OCC(=O)Nc2ccnn2C(C)C)cc1[N+](=O)[O-]	·	-2	4	3	-2	0	·
Cc1nc(Nc2ccc(O)cc2)c2c3c(sc2n1)CCCC3	30*	4	-1	0	1	3	>38
CN(C)/C=C/C(=O)c1ccc2noc(-c3ccc(F)cc3)c2c1	31*	-3	5	15	2	-9	>38
Cc1ccc(S(=O)(=O)Cc2cc(F)c([N+](=O)[O-])cc2[N+](=O)[O-])cc1	35*	-5	100	0	3	-2	23*
CCOC(=O)c1c(CSC(=N)N)n(-c2ccc(C)cc2)c2cc(Br)c(OC(C)=O)cc12	70*	2	39	0	-1	-5	7.9*
Cc1c([N+](=O)[O-])cnc(Sc2ccccc2)c1[N+](=O)[O-]	85*	-3	98	-2	0	10	0.18*
O=C(Cn1cnc2ccc(Cl)cc2c1=O)NC1CCS(=O)(=O)C1 (stereo unspecified)	·	4	·	4	·	·	·
